Data: the supplement of paper PMC11732987, “Enantioselective OTUD7B fragment discovery through chemoproteomics screening and high-throughput optimisation” (Communications Chemistry, 2025)

Tests used:
Test in all cases: log2 ratio of Biotin-Ahx-Ub-VS probe labelling (fragment/DMSO); higher = less target engagement (more negative = stronger competition), active = hit call of the paper (q ≤ 0.05, log2 ratio ≤ -1)
Details in all cases: compound concentration: 200 uM; treatment time: 3 h
USP42 = biological target: T1, USP42 (UniProt Q9H9J4)
T1 sequence (whole entry): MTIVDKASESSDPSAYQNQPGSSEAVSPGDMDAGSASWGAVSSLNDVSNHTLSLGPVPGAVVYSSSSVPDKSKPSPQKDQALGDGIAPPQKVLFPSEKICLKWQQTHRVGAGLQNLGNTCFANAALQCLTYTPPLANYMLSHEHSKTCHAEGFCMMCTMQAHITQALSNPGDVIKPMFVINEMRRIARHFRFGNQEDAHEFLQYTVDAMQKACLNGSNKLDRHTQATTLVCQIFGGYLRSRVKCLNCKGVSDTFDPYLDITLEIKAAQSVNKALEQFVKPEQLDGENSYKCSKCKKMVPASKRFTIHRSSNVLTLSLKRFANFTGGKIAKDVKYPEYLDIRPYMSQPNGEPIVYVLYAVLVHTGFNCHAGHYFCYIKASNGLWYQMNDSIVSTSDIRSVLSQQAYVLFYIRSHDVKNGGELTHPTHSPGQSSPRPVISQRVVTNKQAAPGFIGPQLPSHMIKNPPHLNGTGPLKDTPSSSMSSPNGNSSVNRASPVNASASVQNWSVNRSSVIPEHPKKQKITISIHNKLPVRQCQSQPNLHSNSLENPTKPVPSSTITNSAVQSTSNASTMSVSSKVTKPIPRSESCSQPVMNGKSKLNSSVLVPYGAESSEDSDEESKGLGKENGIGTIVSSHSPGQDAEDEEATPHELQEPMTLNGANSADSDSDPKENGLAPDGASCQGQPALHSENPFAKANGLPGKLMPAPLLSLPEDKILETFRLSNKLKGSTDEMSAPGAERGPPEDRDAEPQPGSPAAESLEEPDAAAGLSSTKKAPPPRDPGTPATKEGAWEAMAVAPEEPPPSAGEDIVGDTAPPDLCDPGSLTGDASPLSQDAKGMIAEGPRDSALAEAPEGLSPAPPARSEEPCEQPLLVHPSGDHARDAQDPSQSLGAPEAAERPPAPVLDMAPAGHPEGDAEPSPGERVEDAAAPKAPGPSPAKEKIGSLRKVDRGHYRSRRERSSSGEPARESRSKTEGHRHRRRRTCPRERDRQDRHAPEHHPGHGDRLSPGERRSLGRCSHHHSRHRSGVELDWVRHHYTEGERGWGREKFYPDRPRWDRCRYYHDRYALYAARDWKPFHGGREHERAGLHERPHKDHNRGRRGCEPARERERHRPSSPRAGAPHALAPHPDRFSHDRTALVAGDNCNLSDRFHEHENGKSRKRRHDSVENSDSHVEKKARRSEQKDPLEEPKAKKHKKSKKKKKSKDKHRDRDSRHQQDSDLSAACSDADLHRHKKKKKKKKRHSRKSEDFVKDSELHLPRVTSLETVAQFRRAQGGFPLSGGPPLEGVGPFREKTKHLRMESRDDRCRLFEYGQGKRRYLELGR
In short: (§1)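 Labelling with Biotin-Ahx-Ub-VS (0.5 µM final, 1 h) followed a 3 h triplicate treatment of HEK293T lysate (495 µg per sample, Tris/CHAPS/IGEPAL buffer with protease inhibitors) with fragment at 200 µM or vehicle. Labelled DUBs were NeutrAvidin-enriched, digested with LysC and trypsin, and run by diaPASEF LC-MS/MS. The values, average log2 fragment/vehicle ratios by unpaired t-test, come from global-median-normalised Spectronaut label-free quantities. Proteins with ≥2 unique peptides were used.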

USP46 = USP46 (UniProt P62068)
In short: as §1

USP47 = biological target: T2, USP47 (UniProt Q96K76)
T2 sequence (whole entry): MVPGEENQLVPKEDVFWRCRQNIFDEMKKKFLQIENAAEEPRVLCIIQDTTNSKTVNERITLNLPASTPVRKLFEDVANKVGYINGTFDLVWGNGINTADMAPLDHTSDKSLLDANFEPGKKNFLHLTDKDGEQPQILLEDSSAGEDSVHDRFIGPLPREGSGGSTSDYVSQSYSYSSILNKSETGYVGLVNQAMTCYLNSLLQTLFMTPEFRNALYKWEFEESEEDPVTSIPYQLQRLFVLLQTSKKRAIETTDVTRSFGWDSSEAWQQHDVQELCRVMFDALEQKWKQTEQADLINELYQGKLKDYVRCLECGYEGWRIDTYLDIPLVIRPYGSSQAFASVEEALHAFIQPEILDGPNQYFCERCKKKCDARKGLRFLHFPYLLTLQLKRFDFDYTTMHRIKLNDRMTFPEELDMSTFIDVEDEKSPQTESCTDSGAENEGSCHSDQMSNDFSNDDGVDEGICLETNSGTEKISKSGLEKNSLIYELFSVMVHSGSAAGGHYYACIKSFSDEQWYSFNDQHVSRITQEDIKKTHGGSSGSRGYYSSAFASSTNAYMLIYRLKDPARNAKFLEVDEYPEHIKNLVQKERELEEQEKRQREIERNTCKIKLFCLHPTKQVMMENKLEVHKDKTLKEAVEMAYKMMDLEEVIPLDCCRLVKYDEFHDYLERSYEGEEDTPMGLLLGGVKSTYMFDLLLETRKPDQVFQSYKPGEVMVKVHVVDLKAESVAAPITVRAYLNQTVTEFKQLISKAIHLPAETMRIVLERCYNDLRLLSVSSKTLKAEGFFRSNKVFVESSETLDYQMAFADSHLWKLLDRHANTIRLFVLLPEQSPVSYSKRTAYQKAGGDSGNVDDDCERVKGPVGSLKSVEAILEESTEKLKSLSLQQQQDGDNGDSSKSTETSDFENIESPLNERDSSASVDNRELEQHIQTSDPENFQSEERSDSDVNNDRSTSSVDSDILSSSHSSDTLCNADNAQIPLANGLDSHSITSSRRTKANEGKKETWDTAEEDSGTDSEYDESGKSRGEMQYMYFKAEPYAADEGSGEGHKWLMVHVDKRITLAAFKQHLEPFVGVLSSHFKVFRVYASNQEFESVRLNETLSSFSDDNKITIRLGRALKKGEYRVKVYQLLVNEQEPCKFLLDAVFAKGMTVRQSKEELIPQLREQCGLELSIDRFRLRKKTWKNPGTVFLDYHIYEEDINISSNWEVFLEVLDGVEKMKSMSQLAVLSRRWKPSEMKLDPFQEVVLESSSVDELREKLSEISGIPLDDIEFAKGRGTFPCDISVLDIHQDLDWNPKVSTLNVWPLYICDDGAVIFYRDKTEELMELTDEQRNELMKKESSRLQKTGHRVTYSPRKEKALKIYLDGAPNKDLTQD
In short: as §1

USP48 = biological target: T3, USP48 (UniProt Q86UV5)
T3 sequence (whole entry): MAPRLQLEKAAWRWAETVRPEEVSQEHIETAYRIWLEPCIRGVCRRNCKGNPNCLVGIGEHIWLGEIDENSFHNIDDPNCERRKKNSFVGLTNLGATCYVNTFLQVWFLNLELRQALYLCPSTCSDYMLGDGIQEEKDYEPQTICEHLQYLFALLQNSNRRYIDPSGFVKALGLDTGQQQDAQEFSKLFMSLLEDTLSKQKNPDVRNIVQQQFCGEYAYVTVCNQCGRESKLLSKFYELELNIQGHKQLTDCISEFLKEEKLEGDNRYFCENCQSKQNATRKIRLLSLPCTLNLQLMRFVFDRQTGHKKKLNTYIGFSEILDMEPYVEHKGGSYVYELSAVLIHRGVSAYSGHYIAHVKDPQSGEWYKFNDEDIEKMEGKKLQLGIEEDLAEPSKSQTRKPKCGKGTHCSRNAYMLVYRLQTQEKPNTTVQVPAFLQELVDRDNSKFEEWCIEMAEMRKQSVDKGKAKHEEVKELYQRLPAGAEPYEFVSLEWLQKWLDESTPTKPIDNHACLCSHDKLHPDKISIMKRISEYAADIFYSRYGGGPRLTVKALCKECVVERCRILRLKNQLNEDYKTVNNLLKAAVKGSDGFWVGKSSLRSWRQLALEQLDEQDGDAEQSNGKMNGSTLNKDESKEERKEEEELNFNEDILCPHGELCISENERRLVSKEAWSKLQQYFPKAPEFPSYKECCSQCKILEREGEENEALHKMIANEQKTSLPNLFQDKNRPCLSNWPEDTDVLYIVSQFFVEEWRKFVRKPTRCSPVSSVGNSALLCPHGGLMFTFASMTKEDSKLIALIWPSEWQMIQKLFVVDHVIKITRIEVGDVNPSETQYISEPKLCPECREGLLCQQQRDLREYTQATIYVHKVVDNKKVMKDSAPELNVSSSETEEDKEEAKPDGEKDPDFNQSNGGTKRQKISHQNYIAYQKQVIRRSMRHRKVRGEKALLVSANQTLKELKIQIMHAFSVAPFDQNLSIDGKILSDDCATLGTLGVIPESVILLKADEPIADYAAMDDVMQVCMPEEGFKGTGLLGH
In short: as §1

USP5 = biological target: T4, USP5 (UniProt P45974)
T4 sequence (whole entry): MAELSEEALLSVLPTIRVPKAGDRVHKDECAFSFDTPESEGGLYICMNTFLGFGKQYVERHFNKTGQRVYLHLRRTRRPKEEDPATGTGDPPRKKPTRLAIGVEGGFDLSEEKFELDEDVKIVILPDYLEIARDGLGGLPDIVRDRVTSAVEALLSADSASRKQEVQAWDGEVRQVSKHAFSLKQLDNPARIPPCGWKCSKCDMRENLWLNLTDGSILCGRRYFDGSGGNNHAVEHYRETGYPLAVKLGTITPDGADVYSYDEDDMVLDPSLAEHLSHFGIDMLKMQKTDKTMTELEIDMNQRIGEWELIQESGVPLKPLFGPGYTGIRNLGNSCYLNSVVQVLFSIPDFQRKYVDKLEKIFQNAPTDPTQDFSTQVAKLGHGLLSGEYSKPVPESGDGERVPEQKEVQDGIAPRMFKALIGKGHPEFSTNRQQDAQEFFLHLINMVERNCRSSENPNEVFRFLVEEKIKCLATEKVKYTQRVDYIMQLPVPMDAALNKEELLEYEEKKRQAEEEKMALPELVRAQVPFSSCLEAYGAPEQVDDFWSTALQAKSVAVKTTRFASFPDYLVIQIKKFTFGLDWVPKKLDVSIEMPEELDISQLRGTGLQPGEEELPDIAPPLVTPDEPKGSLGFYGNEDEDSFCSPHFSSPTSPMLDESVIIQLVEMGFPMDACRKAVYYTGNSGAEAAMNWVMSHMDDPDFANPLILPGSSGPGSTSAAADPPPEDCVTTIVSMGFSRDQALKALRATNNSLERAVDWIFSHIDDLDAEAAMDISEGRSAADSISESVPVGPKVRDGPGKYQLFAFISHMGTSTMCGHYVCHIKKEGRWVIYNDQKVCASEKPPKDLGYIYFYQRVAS
In short: as §1

USP54 = USP54 (UniProt Q70EL1)
In short: as §1

USP7 = USP7 (UniProt Q93009)
In short: as §1

USP8 = biological target: T5, USP8 (UniProt P40818)
T5 sequence (whole entry): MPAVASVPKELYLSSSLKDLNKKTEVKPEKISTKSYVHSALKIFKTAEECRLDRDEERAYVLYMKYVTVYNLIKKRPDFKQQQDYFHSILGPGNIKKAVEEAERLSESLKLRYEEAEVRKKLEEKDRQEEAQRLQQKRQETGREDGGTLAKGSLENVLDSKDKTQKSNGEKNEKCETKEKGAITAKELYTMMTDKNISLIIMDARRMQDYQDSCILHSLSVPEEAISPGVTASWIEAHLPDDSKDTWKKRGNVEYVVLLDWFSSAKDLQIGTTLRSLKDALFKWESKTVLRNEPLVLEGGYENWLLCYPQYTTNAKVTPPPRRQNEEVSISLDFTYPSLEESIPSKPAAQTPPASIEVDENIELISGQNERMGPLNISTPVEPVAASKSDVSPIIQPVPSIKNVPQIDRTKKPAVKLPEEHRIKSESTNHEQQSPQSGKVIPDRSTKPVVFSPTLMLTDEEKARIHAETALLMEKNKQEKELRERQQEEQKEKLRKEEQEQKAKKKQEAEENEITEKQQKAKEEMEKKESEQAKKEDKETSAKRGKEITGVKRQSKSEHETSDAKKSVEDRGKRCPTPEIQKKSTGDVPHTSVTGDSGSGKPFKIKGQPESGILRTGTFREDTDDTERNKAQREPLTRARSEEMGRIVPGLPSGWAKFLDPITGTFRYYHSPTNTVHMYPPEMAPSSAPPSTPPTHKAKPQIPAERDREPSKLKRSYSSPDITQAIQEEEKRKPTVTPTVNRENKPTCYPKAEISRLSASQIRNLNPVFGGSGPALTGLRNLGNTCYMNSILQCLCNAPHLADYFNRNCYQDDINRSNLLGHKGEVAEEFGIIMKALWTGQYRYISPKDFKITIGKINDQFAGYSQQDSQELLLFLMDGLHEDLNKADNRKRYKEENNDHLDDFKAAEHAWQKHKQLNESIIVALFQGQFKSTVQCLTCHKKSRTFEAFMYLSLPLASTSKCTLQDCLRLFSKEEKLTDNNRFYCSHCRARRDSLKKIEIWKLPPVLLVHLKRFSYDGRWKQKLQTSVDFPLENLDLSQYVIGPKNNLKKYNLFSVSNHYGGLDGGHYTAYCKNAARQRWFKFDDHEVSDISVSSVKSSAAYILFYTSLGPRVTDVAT
In short: as §1

USP9X = USP9X (UniProt Q93008)
In short: as §1

UniProt O00487 = biological target: UniProt O00487
In short: as §1

Measured: log2 ratio of Biotin-Ahx-Ub-VS probe labelling

Sequence of UniProt O00487 (O00487 whole entry): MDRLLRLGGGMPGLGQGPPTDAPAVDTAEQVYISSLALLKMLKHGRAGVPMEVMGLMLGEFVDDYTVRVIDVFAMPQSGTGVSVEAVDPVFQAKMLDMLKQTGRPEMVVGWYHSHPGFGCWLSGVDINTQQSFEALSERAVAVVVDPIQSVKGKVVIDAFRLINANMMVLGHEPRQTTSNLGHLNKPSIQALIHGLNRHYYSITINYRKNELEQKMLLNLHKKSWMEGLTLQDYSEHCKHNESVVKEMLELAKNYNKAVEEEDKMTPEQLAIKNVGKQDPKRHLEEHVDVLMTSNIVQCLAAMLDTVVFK
Sequence of USP54 (Q70EL1 whole entry): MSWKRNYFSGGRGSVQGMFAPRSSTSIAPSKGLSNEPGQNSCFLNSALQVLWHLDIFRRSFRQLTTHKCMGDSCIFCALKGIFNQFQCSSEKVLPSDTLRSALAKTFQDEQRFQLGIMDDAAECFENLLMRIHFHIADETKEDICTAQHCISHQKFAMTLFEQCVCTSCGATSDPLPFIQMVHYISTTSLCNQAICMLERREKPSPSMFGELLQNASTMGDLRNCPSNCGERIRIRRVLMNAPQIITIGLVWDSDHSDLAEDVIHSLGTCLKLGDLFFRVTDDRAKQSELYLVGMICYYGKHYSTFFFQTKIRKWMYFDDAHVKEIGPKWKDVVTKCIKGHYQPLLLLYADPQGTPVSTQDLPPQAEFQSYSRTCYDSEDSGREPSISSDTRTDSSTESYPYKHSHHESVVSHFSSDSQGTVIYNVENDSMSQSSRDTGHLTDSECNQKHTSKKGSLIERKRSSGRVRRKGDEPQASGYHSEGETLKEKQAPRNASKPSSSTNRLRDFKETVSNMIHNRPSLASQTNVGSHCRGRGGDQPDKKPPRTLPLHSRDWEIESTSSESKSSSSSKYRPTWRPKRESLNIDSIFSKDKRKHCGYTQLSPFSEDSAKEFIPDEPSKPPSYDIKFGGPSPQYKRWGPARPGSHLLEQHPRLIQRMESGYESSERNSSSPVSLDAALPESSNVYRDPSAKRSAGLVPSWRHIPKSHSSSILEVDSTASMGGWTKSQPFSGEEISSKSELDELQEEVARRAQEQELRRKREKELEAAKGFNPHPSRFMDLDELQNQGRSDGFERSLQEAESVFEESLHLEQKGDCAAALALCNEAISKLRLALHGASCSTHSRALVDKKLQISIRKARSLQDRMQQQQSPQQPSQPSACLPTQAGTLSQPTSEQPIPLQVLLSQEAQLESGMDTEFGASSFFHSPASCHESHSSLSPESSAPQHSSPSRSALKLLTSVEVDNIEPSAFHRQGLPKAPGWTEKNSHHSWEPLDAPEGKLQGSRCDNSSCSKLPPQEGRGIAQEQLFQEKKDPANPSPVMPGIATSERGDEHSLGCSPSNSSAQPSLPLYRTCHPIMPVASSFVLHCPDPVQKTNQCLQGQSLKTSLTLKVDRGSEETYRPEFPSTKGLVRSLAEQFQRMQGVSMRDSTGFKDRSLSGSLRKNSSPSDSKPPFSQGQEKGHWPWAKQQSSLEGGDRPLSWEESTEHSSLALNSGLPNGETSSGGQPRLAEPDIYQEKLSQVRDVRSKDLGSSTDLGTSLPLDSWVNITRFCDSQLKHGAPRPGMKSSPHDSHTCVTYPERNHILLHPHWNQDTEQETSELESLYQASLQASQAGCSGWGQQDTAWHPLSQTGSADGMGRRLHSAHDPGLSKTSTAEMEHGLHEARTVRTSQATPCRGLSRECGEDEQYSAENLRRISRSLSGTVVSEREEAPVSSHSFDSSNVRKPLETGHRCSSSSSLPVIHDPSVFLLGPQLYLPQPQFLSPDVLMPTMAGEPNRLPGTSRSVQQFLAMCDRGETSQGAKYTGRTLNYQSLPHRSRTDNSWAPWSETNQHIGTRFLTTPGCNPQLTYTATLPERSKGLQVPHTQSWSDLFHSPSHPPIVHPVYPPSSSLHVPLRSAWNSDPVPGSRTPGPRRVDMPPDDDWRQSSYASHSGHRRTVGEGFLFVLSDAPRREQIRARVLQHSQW
Sequence of USP7 (Q93009 whole entry, looked up): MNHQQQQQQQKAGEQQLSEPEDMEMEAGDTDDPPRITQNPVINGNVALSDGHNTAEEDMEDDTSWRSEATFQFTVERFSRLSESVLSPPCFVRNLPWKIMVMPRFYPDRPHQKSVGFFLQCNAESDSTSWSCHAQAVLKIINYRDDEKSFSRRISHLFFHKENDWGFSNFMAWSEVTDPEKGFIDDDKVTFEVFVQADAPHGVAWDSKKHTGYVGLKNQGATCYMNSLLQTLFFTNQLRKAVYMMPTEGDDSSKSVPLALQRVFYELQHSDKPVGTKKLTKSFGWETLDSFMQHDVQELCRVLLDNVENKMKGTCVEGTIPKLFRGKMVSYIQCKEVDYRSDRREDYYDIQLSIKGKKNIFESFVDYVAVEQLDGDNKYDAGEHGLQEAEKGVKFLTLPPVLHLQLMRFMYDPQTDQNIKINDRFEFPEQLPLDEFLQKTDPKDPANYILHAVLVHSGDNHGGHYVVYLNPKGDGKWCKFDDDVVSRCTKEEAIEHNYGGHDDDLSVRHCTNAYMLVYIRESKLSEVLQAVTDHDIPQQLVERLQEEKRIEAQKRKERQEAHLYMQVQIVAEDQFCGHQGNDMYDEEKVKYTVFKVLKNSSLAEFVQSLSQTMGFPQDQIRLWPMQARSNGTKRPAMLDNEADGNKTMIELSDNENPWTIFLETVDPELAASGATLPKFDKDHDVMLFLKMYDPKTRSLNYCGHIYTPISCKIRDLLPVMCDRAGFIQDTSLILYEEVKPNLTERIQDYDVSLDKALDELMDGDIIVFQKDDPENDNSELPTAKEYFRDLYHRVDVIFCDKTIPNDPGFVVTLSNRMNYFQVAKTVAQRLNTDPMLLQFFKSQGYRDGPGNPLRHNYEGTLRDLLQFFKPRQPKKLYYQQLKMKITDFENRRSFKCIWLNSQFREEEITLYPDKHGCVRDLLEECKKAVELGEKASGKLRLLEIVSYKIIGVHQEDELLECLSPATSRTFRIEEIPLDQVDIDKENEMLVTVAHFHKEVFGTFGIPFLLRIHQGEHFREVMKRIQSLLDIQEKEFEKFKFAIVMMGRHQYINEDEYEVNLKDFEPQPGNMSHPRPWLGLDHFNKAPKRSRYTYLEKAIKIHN
Sequence of USP46 (P62068 whole entry): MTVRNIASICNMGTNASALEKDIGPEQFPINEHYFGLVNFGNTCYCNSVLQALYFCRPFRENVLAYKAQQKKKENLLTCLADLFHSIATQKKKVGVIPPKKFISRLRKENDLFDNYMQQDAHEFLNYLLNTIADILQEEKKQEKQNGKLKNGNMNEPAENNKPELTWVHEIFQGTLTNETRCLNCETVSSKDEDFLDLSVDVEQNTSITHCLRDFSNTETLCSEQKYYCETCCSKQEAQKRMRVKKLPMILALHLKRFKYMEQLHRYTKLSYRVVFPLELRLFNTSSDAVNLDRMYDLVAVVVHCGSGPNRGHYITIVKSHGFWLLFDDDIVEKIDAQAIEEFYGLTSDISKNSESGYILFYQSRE

O=C(CCl)Nc1ccc(F)cc1F
inactive: USP42 -0.555 | USP46 -0.0216 | USP47 -0.211 | USP48 -0.0331 | USP5 -0.0493 | USP54 0.615 | USP7 -0.0738 | USP8 -0.257 | USP9X -0.218 | UniProt O00487 -0.099
